Data as given in PubChem BioAssay (NCATS).
Inconclusive results are not listed. Entries that show only a call come without a potency. Active and inactive are the calls of the source. The call rests on the fitted dose curve; in most records, active means well fitted inhibition curve with a large enough effect; inconclusive means small, poorly fitted or top-dose-only effect; inactive means flat fitted curve, though single readings scatter.

biological target: Luciferin 4-monooxygenase (Photinus pyralis) (UniProt P08659); experiment: Biochemical firefly luciferase enzyme assay for NPC (AID 624030); further: nearly all actives have a fitted effect of over 70% in size; conditions: purified P. pyralis luciferase, luminescence, 5 min; series mostly up to 58.6 µM
Sequence (P08659 whole entry, looked up): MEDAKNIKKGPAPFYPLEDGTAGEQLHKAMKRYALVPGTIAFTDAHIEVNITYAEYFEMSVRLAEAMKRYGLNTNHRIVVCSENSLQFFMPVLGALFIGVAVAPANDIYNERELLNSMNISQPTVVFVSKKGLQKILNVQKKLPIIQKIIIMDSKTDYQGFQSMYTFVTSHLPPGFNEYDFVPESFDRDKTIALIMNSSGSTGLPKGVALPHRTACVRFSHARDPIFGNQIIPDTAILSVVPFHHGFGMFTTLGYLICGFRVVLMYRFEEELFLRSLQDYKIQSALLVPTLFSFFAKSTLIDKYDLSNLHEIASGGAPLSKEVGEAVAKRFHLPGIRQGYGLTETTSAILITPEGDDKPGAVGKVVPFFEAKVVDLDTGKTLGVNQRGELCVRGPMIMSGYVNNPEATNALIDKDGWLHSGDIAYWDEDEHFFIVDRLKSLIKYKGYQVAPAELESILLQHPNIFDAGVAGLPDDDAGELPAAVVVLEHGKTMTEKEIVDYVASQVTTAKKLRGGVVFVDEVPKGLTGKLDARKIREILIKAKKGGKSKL
Method in brief: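 Counter-screen for direct inhibition of the luciferase enzyme by approved-drug library compounds, run at 10 nM enzyme in 50 mM Tris acetate (final). Luminescence was read within 5 min of enzyme-buffer addition and normalized to PTC124 versus DMSO (0%).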
Potency means the concentration at half of the fitted maximal effect.

Structure (SMILES)	Potency
CCOP(=S)(OCC)O/N=C(\C#N)c1ccccc1	inactive
O=C(CCl)c1ccc(Cl)cc1Cl	inactive
CCC(=O)O[C@H]1CC[C@H]2[C@@H]3CCC4=CC(=O)CC[C@]4(C)[C@H]3CC[C@]12C	inactive
COP(=S)(OC)Oc1ccc(Sc2ccc(OP(=S)(OC)OC)cc2)cc1	25.6 µM (active)
C=CCOC(Cn1ccnc1)c1ccc(Cl)cc1Cl (centres undefined)	inactive
O=C(NC(=O)c1c(F)cccc1F)Nc1cc(Cl)c(OC(F)(F)C(F)C(F)(F)F)cc1Cl (centres undefined)	inactive
C[C@H]1C(=O)O[C@@H]2CCN3CC=C(COC(=O)[C@](C)(O)[C@]1(C)O)[C@H]23	inactive
CCCCCCCCC(=O)NCc1ccc(O)c(OC)c1	inactive
COP(=O)(OC)OC=C(Cl)Cl	inactive
CCNc1nc(Cl)nc(NCC)n1	inactive
Oc1c(Br)cc(Br)cc1Br	inactive
Cc1ccc(N=CN(C)C=Nc2ccc(C)cc2C)c(C)c1	inactive
N#Cc1nn(-c2c(Cl)cc(C(F)(F)F)cc2Cl)c(N)c1S(=O)C(F)(F)F (centres undefined)	inactive
CC[n+]1c(-c2ccccc2)c2cc(N)ccc2c2ccc(N)cc21	inactive
COP(=O)(OC)C(O)C(Cl)(Cl)Cl (centres undefined)	inactive
CCCCCCCCCCCC[N+](C)(C)CCOc1ccccc1	inactive
O=c1n(Cl)c(=O)n(Cl)c(=O)n1Cl	inactive
CNC(=O)Oc1cccc2ccccc12	inactive
COCC(=O)N(c1c(C)cccc1C)C(C)C(=O)OC (centres undefined)	inactive
